Most compounds without a hit are left out; they make up all but 2.8% or so of the library.
Pol kappa inh-1 = blocks human DNA polymerase kappa activity | purified Pol kappa, fluorescent DNA synthesis assay, 10 min | Potency, µM (highest dose often 107 µM), for the others: at the top dose activity, negative = inhibition, actives largely listed as inhibitors | actives 0.53% (n = 400,000) | AID 588579; note: potency is the fitted concentration of half-maximal effect; % is set by controls: 0 for no effect and ±100 for the full control effect
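Kinetic fluorescence readout at 0 and 10 min followed reaction start with substrate at 50 nM final. Beforehand, enzyme (10 nM Pol kappa) stood 15 min with compound at room temperature; buffer-only wells were negative controls.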
PI5P4Ka inh = PI5P4K alpha (human) kinase inhibition; P48426; max response, %; AID 652105; PI5P4Kalpha enzyme, ADP-Glo luminescence, 60 min; hits give low values; actives 1.2% (n = 330,000); active = max response of -50% or lower; inconclusive = between -30% and -50%; inactive = -30% or higher; note: value at the top dose of about 77 µM; % is set by controls: 0 for no effect and ±100 for the full control effect
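Reactions run in 0.038 M HEPES pH 7.4, 0.28 mM EGTA, 0.1% CHAPS and 5% DMSO, with PI5P4Kalpha, substrate, compound and 5 microM ATP final, one hour at room temperature. Readout is ADP-Glo luminescence.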
WRN helicase inh-1 = blocks human WRN helicase | WRN helicase unwinding, fluorescent forked duplex, kinetic | Q14191 | Potency, µM (titrated, usually from 114 µM), inactives show at the top dose activity change, negative = inhibition, actives largely listed as inhibitors | AID 651768 | actives 0.46% (n = 360,000); note: potency is the fitted concentration of half-maximal effect; % is set by controls: 0 for no effect and ±100 for the full control effect; nearly all actives have a fitted effect of over 55% in size
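Kinetic fluorescence helicase assay: unwinding of a quenched forked DNA duplex (100 nM final) with 2 mM ATP final raises red fluorescence (525/598 nm). Compounds sat 15 min at room temperature with 20 nM WRN beforehand.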
Pol eta inh-1 = DNA polymerase eta (human) inhibition; recombinant Pol eta, fluorescent DNA replication assay; Potency, µM (doses to about 114 µM), for the others: at the top dose activity change, negative = inhibition, hits mostly inhibitors; AID 588591; actives 1.2% (n = 390,000); Q9Y253; note: potency is the fitted concentration of half-maximal effect; % is set by controls: 0 for no effect and ±100 for the full control effect
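Fluorescent replication assay: 50 nM final substrate added after a 15 min room-temperature compound preincubation with 10 nM enzyme. Signal taken at 0 min and again at 10 min.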
POLB inh = blocks human DNA polymerase beta activity; P06746; Pol beta primer extension/strand displacement, fluorescence kinetic; Potency, µM (doses to about 114 µM), for inactives: at the top dose activity change, negative = inhibition, hits mostly inhibitors; actives 1.3% (n = 340,000); AID 485314; note: potency is the fitted concentration of half-maximal effect; % is set by controls: 0 for no effect and ±100 for the full control effect
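Preincubation: enzyme (10 nM) with compound, 15 min, RT. Reaction: substrate added to 50 nM final. Reads: 0 and 10 min. Analysis: normalized, Hill fit.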
POLI inh = DNA polymerase iota (human) inhibition; AID 588590; Potency, µM (series often up to 115 µM), for inactives: at the top dose activity, negative = inhibition, usual class: inhibitors; Q9UNA4; Pol iota fluorescent replication assay, 10 min; actives 1% (n = 390,000); note: potency is the fitted concentration of half-maximal effect
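Pol iota at 10 nM preincubated 15 min with compounds at room temperature; reaction started with fluorescent substrate, 50 nM final. Fluorescence read kinetically at 0 and 10 min; buffer-only wells as negative control.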
TbPGK inh = blocks T. brucei phosphoglycerate kinase; shares compounds with Pol kappa inh-1; TbPGK coupled GAPDH assay, Kinase-Glo luminescence; Potency, µM (doses to about 57.5 µM), for inactives: at the highest dose activity change, negative = inhibition, hits mostly inhibitors; actives 79% (n = 500); note: potency is the fitted concentration of half-maximal effect; % is set by controls: 0 for no effect and ±100 for the full control effect; nearly all actives have a fitted effect of over 65% in size
Pol iota confirm = Human Pol iota inhibitor confirmatory assay; actives 77% (n = 1,500); Pol iota primer extension, TAMRA/BHQ fluorescence; Potency, µM, actives largely listed as inhibitors; shares compounds with Pol kappa inh-1; AID 720496; note: potency is the fitted concentration of half-maximal effect
Pol kappa inh-2 = Pol kappa (human) inhibition, cherry-pick confirmation; purified Pol-kappa, fluorescent strand-displacement substrate; actives 76% (n = 920); Potency, µM, usual class: inhibitors; AID 720501; shares compounds with Pol eta inh-1; note: potency is the fitted concentration of half-maximal effect
Pol eta inh-2 = confirmation of human DNA polymerase eta inhibitors. shares compounds with Pol eta inh-1. Pol eta primer extension, TAMRA/BHQ fluorescence, 10 min. Potency, µM, usual class: inhibitors. actives 64% (n = 2,600). AID 720502; note: potency is the fitted concentration of half-maximal effect
WRN helicase inh-2 = confirmation of human WRN helicase inhibitors; WRN helicase DNA unwinding, fluorescence kinetic; actives 63% (n = 610); shares compounds with WRN helicase inh-1; AID 720497; Potency, µM (titrated, usually from 57.1 µM), inactives show top-dose activity, negative = inhibition, hits mostly inhibitors; note: potency is the fitted concentration of half-maximal effect; nearly all actives have a fitted effect of over 65% in size
TO displacement = DNA binding via thiazole orange displacement; shares compounds with WRN helicase inh-1; actives 10% (n = 610); Potency, µM (highest dose often 57.1 µM), without a hit: top-dose activity change, negative = inhibition, hits mostly inhibitors; thiazole orange DNA binding displacement, fluorescence;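 note: drop in dye fluorescence marks compound binding to DNA; potency is the fitted concentration of half-maximal effect; % is set by controls: 0 for no effect and ±100 for the full control effect; nearly all actives have a fitted effect of over 60% in size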
BLM counter = blocks human BLM helicase in WRN counterscreen | actives 60% (n = 610) | AID 720503 | Recombinant BLM helicase DNA unwinding, red fluorescence | shares compounds with WRN helicase inh-1 | Potency, µM (titrated, usually from 57.1 µM), inactives show at the top dose activity change, negative = inhibition, actives largely listed as inhibitors; note: potency is the fitted concentration of half-maximal effect; nearly all actives have a fitted effect of over 60% in size
* = called active by the depositor; ? = inconclusive; · = not tested or not shown; [ ] = remark or other dose. Unless noted, calls come from the whole dose curve; as a rule, active = well fitted curve in the direction sought with a large enough effect; inconclusive = small, poorly fitted or top-dose-only effect, or another doubt; inactive = no such curve, though single readings can be large; an effect the other way counts as inactive or inconclusive.

SMILES	Pol kappa inh-1	PI5P4Ka inh	WRN helicase inh-1	Pol eta inh-1	POLB inh	POLI inh	Pol iota confirm	Pol eta inh-2	WRN helicase inh-2	TO displacement	BLM counter	others
Cc1ccc(CN(C(=O)c2ccc(F)cc2)c2ccccn2)o1	-22.9%	·	·	-15.1%	2.0%	14.7%	·	·	·	·	·
O=C1ON=C(c2ccc([N+](=O)[O-])cc2)/C1=C/c1ccccc1O	-1.0%	?	?	?	5.2%	?	·	·	-28.7%	-6.9%	-27.7%
CCOC(=O)N(O)c1ccc(C=Cc2ccccc2)cc1	79.4µM*	-27.8	?	12.6µM*	·	25.1µM*	75.2*	?	·	·	·	TbPGK inh=9.19µM*;Pol kappa inh-2=16.8*
CCN(CC)S(=O)(=O)c1ccc2c(c1)N(CC(=O)N1CCCC1)C(=O)CO2	-15.5%	-0.2	6.4%	-3.6%	-1.7%	28.2%	·	·	·	·	·
C(=C\c1ccnc2ccccc12)/c1ccc2ccccc2n1	-0.1%	·	·	·	·	27.6%	·	·	·	·	·
COc1ccc(CN2C(=O)c3ccccc3C2C(=O)NC2CCC(C)CC2)c(OC)c1 (stereo not drawn)	-14.1%	-0.5	-2.8%	?	-3.5%	12.8%	·	·	·	·	·
C=CCOC(=O)c1cc(-c2ccc(/C=C3\C(=O)NC(=O)C(C#N)=C3C)o2)ccc1Cl	28.2µM*	-27.2	10.6µM*	3.55µM*	12.6µM*	?	67*	30.1*	15.2µM*	?	6.81µM*
COc1ccc(N2C(=O)C3CC(C)=C(C)CC3C2=O)c(OC)c1 (stereo not drawn)	3.6%	1.4	1.8%	-1.8%	3.3%	-5.6%	·	·	·	·	·
COc1ccc(OC)c(/C=N/c2oc(-c3ccco3)c(-c3ccco3)c2C#N)c1	79.4µM*	-78.8*	?	79.4µM*	44.7µM*	?	37.7*	47.8*	21.5µM*	?	6.81µM*
Cc1c(Cc2ccccc2)c(=O)oc2cc(O)cc(O)c12	-17.7%	?	-23.8%	0.3%	-29.6%	4.6%	·	·	·	·	·
CCN(CC)CCCNc1nc2cc(OC)c(OC)cc2c2nc(-c3ccccc3)nn12	?	3.0	35.5µM*	?	11.2µM*	7.94µM*	37.7*	·	17.1µM*	-9.1%	24.6%
O=C1C(=Cc2ccco2)CCC1=Cc1ccco1	5.01µM*	-83.5*	3.55µM*	0.794µM*	·	?	2.99*	5.36*	7.64µM*	2.3%	7.64µM*	TbPGK inh=18.3µM*;Pol kappa inh-2=2.67*
CCOc1ccc2[nH]c(=O)c(C(c3nnnn3Cc3ccco3)N3CCC(C)CC3)cc2c1 (stereo not drawn)	-3.8%	-6.4	-26.0%	-19.4%	?	10.6%	·	·	·	·	·
CC(C)(C)n1ncc2c(=O)n(Cc3cc(F)ccc3Cl)cnc21	-9.5%	·	·	·	·	?	·	·	·	·	·
